Here are results for four compounds from PubChem BioAssay (EPA / NIEHS).

What is called AC50 is the midpoint of the concentration-response curve, whichever way the signal moves.

The structures appear in SMILES notation. The source made the active and inactive calls. How the source made its calls: active means hit-call score of the fitted dose curve at least 0.9, where 1 is the maximum; inactive means score below 0.9.

Holding throughout (conditions): mRNA level, 48 h; actives raise or lower the signal
Read-out in test [1]: Heat shock 70 kDa protein 1 (HSPA1A), gene 3303
As to the kind of experiment: LTEA_HepaRG_HSPA1A: Life Technologies and Expression Analysis (LTEA) Assay for Heat shock 70 kDa protein 1 (HSPA1A) using HepaRG (AID 2283502). The gist of the method:
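HSPA1A expression measured by qRT-PCR with ACTB/GAPDH/POLR2A normalization; curves fitted in both directions relative to DMSO vehicle. Exposure: 48 h in HepaRG cells, duplicate 8-point half-log series from 100 uM, 0.5% DMSO, serum-free induction medium.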

Read-out in test [2]: Hypoxia-inducible factor 1-alpha (Homo sapiens) (UniProt Q16665)
As to the kind of experiment: LTEA_HepaRG_HIF1A: Life Technologies and Expression Analysis (LTEA) Assay for Hypoxia-inducible factor 1 (HIF1A) Trancription factor using HepaRG (AID 2283503). The gist of the method: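 HIF1A transcript level read by qRT-PCR (ACTB, GAPDH, POLR2A normalization) after 48 h chemical exposure of HepaRG cultures. Eight half-log concentrations, top 100 uM, 0.5% DMSO vehicle, duplicates; bidirectional curve fit against DMSO baseline.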

Read-out in test [3]: 3-Hydroxy-3-Methylglutaryl-CoA Synthase 2 (HMGCS2), HMGCS2 (gene 3158)
As to the kind of experiment: LTEA_HepaRG_HMGCS2: Life Technologies and Expression Analysis (LTEA) Assay for 3-Hydroxy-3-Methylglutaryl-CoA Synthase 2 (HMGCS2) using HepaRG (AID 2283504). The essentials:
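Expression of HMGCS2 in human HepaRG liver cells is measured by qRT-PCR 48 h after dosing (highest 100 uM, half-log series, 0.5% DMSO). Values come from bidirectional concentration-response fitting with DMSO as baseline.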

Read-out in the next test: HGF (gene 3082)
In words: LTEA_HepaRG_HGF: Life Technologies and Expression Analysis (LTEA) Assay for Hepatocyte Growth Facto (HGF) using HepaRG (AID 2283505). The essentials:
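Gain or loss of HGF mRNA in human HepaRG liver cells after 48 h chemical exposure; eight concentrations up to 100 uM with 0.5% DMSO vehicle, quantified by TaqMan qRT-PCR.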

Read-out in test [4]: Insulin Like Growth Factor 1 (IGF1), IGF1 (gene 3479)
In words: LTEA_HepaRG_IGF1: Life Technologies and Expression Analysis (LTEA) Assay for Insulin Like Growth Factor 1 (IGF1) using HepaRG (AID 2283506). The essentials: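 Expression measured by TaqMan qRT-PCR on a Fluidigm array, with three housekeeping genes for normalisation, after 48 h treatment of HepaRG cells. Top concentration 100 uM with half-log steps, 0.5% DMSO vehicle, bidirectional fit.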

Read-out in test [5]: Insulin-like growth factor-binding protein 1 (IGFBP1), IGFBP1 (gene 3484)
In words: LTEA_HepaRG_IGFBP1: Life Technologies and Expression Analysis (LTEA) Assay for Insulin-like growth factor-binding protein 1 (IGFBP1) using HepaRG (AID 2283508). The essentials: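 mRNA induction or loss was quantified by qRT-PCR after 48 h chemical exposure of human HepaRG cells, with 0.5% DMSO as vehicle and baseline. Concentration-response over eight points up to 100 uM.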

Read-out in test [6]: Interleukin 6 (IL6), IL6 (gene 3569)
In words: LTEA_HepaRG_IL6: Life Technologies and Expression Analysis (LTEA) Assay for Interleukin 6 (IL6) using HepaRG (AID 2283509). The gist of the method:
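Changes in IL6 mRNA, up or down relative to 0.5% DMSO controls, were derived from concentration-response curves in human HepaRG cells treated for 48 h at up to 100 uM, with ACTB, GAPDH and POLR2A as normalizers.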

Read-out in test [7]: Interleukin 6 Receptor (IL6R), IL6R (gene 3570)
As to the kind of experiment: LTEA_HepaRG_IL6R: Life Technologies and Expression Analysis (LTEA) Assay for Interleukin 6 Receptor (IL6R) using HepaRG (AID 2283510).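 On AC50: differentiated human HepaRG liver cells in serum-free induction medium; TaqMan qRT-PCR signal normalized to ACTB GAPDH and POLR2A housekeeping genes.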 The gist of the method: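 IL6R transcript level by qRT-PCR after 48 h chemical exposure (8-point, half-log, max 100 uM, 0.5% DMSO vehicle) of HepaRG cells in serum-free induction medium. Normalized to three housekeeping genes; curves fitted in both directions relative to DMSO.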

Read-out in test [8]: Potassium channel subfamily K member 1 (KCNK1), KCNK1 (gene 3775)
As to the kind of experiment: LTEA_HepaRG_KCNK1: Life Technologies and Expression Analysis (LTEA) Assay for Potassium channel subfamily K member 1 (KCNK1) using HepaRG (AID 2283511). The gist of the method:
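Human HepaRG cultures receive test chemicals for 48 h in 0.5% DMSO, top concentration 100 uM with half-log dilutions. Induction or suppression of KCNK1 mRNA relative to DMSO is derived by bidirectional fitting of qRT-PCR data.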

Read-out in test [9]: Keratin 19 (KRT19), KRT19 (gene 3880)
In words: LTEA_HepaRG_KRT19: Life Technologies and Expression Analysis (LTEA) Assay for Keratin 19 (KRT19) using HepaRG (AID 2283512). The gist of the method:
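Gene-expression endpoint in the human liver line HepaRG after 48 h exposure to up to 100 uM test chemical with 0.5% DMSO vehicle; KRT19 mRNA by qRT-PCR, analyzed bidirectionally versus DMSO.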

Read-out in test [10]: JUN Transcription Factor, JUN (gene 3725)
As to the kind of experiment: LTEA_HepaRG_JUN: Life Technologies and Expression Analysis (LTEA) Assay for JUN Transcription Factor using HepaRG (AID 2283513). The gist of the method: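 mRNA measured by TaqMan qRT-PCR after 48 h chemical exposure of HepaRG cultures; normalization to three housekeeping genes. Duplicate eight-point half-log curves from 100 uM in 0.5% DMSO; gain or loss fitted against DMSO baseline.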

Read-out in test [11]: Lipase C (LIPC), LIPC (gene 3990)
As to the kind of experiment: LTEA_HepaRG_LIPC: Life Technologies and Expression Analysis (LTEA) Assay for Lipase C (LIPC) using HepaRG (AID 2283514). The gist of the method:
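In this multiplexed gene-expression screen, human HepaRG cultures received test chemicals for 48 h across eight concentrations with 100 uM highest, in duplicate. Values reflect LIPC mRNA induction or suppression versus DMSO vehicle, from normalized qRT-PCR.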

Read-out in test [12]: Lipoprotein lipase (LPL), LPL (gene 4023)
As to the kind of experiment: LTEA_HepaRG_LPL: Life Technologies and Expression Analysis (LTEA) Assay for Lipoprotein lipase (LPL) using HepaRG (AID 2283515). The gist of the method: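 Concentration-response testing used half-log steps from 100 uM in 0.5% DMSO on human HepaRG cells, 48 h, duplicate wells. Phenobarbital 1 mM served as induction control; LPL mRNA was normalized to ACTB, GAPDH, POLR2A.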

Read-out in test [13]: MicroRNA 122 (MIR122), gene 406906
As to the kind of experiment: LTEA_HepaRG_MIR122: Life Technologies and Expression Analysis (LTEA) Assay for MicroRNA 122 (MIR122) using HepaRG (AID 2283516). Further: the transcript read is the microRNA miR-122. The essentials: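 Expression measured by microfluidic qRT-PCR with three housekeeping genes for normalisation, after 48 h treatment of HepaRG cultures. Eight concentrations (top 100 uM, half-log steps, 0.5% DMSO vehicle) in duplicate; gain or loss fitted relative to vehicle.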

Read-out in test [14]: matrix metalloproteinase-10 (MMP10), MMP10 (gene 4319)
As to the kind of experiment: LTEA_HepaRG_MMP10: Life Technologies and Expression Analysis (LTEA) Assay for matrix metalloproteinase-10 (MMP10) using HepaRG (AID 2283517). The gist of the method: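 In differentiated HepaRG cultures kept in 0.5% DMSO, test chemicals act for 48 h over an eight-point range with a top dose of 100 uM. Expression is then quantified by TaqMan RT-PCR against ACTB, GAPDH and POLR2A.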

Read-out in a further test: MYC, MYC (gene 4609)
In words: LTEA_HepaRG_MYC: Life Technologies and Expression Analysis (LTEA) Assay for MYC using HepaRG (AID 2283518). The essentials: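 Cells are thawed, plated and cultured 48 h, then treated for 48 h with test chemicals (eight half-log concentrations from 100 uM, 0.5% DMSO vehicle). RNA is isolated and MYC expression quantified by qRT-PCR against three housekeeping genes.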

Read-out in test [15]: matrix metalloproteinase-3 (MMP3), MMP3 (gene 4314)
As to the kind of experiment: LTEA_HepaRG_MMP3: Life Technologies and Expression Analysis (LTEA) Assay for matrix metalloproteinase-3 (MMP3) using HepaRG (AID 2283519). The gist of the method: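 Human liver HepaRG cultures received chemicals (top concentration 100 uM, 0.5% DMSO) for 48 h in duplicate. MMP3 mRNA induction or loss was then assessed via TaqMan qRT-PCR with housekeeping-gene normalisation.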

Read-out in test [16]: Paternally Expressed 10 (PEG10), PEG10 (gene 23089)
In words: LTEA_HepaRG_PEG10: Life Technologies and Expression Analysis (LTEA) Assay for Paternally Expressed 10 (PEG10) using HepaRG (AID 2283520).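 On AC50: differentiated HepaRG human liver cells in serum-free induction medium with 0.5% DMSO; PEG10 transcript by qRT-PCR normalised to ACTB GAPDH and POLR2A.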 The gist of the method:
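PEG10 transcript measured by Fluidigm qRT-PCR, normalized to three housekeeping genes, in HepaRG cells treated 48 h (highest 100 uM, half-log steps, 0.5% DMSO vehicle). Cells plated 48 h before switching to serum-free induction medium.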

Read-out in test [17]: Protein phosphatase 2A (PPP2R4), PTPA (gene 5524)
As to the kind of experiment: LTEA_HepaRG_PPP2R4: Life Technologies and Expression Analysis (LTEA) Assay for Protein phosphatase 2A (PPP2R4) using HepaRG (AID 2283522). The essentials: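 Expression was quantified by Fluidigm qRT-PCR normalised to three housekeeping genes after 48 h treatment. Human HepaRG cells received an 8-point series from 100 µM downward by half-logs, in duplicate with 0.5% DMSO vehicle and 1 mM phenobarbital as induction control.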

Read-out in test [18]: Phosphatase and tensin (PTEN), PTEN (gene 5728)
As to the kind of experiment: LTEA_HepaRG_PTEN: Life Technologies and Expression Analysis (LTEA) Assay for Phosphatase and tensin (PTEN) using HepaRG (AID 2283523). The essentials:
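Expression of PTEN is quantified in the human liver line HepaRG following two days of dosing (top concentration 100 uM, half-log dilutions, 0.5% DMSO). Values derive from bidirectional curve fitting relative to DMSO controls.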

Chain of Hypoxia-inducible factor 1-alpha (Homo sapiens) (Q16665 whole entry, looked up): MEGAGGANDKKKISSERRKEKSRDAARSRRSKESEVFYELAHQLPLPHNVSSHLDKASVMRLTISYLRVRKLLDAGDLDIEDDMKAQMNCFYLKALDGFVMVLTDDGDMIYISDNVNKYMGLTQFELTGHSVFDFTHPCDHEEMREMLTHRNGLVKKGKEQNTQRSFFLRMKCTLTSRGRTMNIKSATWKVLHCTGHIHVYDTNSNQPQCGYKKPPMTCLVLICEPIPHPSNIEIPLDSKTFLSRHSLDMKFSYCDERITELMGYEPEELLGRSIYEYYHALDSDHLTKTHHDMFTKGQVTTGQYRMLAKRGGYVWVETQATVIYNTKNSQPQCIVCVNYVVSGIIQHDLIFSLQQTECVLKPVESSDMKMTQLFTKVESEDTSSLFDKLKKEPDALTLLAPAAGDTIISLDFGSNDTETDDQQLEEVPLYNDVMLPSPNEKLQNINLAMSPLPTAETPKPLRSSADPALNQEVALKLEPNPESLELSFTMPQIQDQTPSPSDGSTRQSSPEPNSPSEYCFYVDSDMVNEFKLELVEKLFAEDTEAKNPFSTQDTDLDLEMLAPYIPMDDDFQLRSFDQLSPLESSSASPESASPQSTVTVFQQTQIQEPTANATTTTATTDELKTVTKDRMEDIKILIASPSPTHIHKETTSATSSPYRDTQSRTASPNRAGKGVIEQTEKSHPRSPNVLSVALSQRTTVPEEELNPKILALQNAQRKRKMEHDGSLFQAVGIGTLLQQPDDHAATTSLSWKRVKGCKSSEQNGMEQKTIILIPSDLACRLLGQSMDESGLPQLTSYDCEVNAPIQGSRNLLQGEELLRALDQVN

As to `CCC(C)(C)c1ccc(O)c(C(C)(C)CC)c1`, the compound was classed as inactive (in test [1]; in test [2]; in [3]; in the test with HGF (gene 3082); in test [4]; in test [5]). Also, the call in test [6], in test [7], in test [8], in test [9], in test [10] and in test [11] was inactive. Besides, the outcome was “inactive” in [12]; “inactive” in test [13]; “inactive” in test [14]; “inactive” with MYC, MYC (gene 4609); “inactive” in test [15]; “inactive” in [16]. Further, the compound was classed as inactive in test [17] and in [18].
On to `O=[N+]([O-])c1ccc(O)c([N+](=O)[O-])c1`, for which the compound was called inactive (in [1]; in the test with HGF (gene 3082); in test [8]; in test [9]; in test [10]; in test [12]). Also, the result in test [14] and in test [15] was inactive. Also, the AC50 in test [2] was 44.8 µM (active); in test [3], 22.9 µM (active); in test [4], 27.9 µM (active); in [5], 13.3 µM (active); in [6], 60.3 µM (active); in test [7] it was 17.7 µM (active). The AC50 in [11] was 12 µM (active); in [13], 23.1 µM (active); in the test with MYC, MYC (gene 4609), 89.6 µM (active); in [16], 13.2 µM (active); in test [17], 13.1 µM (active); in [18], 31.8 µM (active).
For `CN(C)N=O`, the compound was classed as inactive (in test [1]; in test [2]; in test [3]; in the test with HGF (gene 3082); in test [4]; in [5]). In addition, the compound was classed as inactive in [6], in test [7], in test [8], in [9], in test [10] and in test [11]. For the same compound, the outcome was “inactive” in test [12]; “inactive” in test [13]; “inactive” in test [14]; “inactive” with MYC, MYC (gene 4609); “inactive” in test [16]; “inactive” in [17]. In test [18], the compound was called inactive.
In the case of `CCCCCCCCc1ccc(O)cc1`, the compound was called inactive (in test [1]; in test [2]; with HGF (gene 3082); in test [4]; in [5]; in test [6]). The compound was called inactive in test [7], in [8], in test [9], in test [10], in [11] and in test [12]. Also, the outcome in [13] is “inactive”; in test [14], “inactive”; in the test with MYC, MYC (gene 4609) it was “inactive”; in test [15] it was “inactive”; in test [16], “inactive”; in test [17], “inactive”. The result in [18] was inactive. Also, the AC50 in [3] is 64.6 µM (active).
